# Data from publication PMC5540273 (PLoS ONE, 2017).
# How the values were obtained:
# Conditions in all cases: concentration: 1 μM,replicates: in singlicate; n = 1
# [1] = system: FGFR1
# [2] = system: FGFR2
# [3] = system: FGFR3
# [4] = system: FGFR4
# [5] = system: FGR
# [6] = system: FLT1
# [7] = system: FLT3-autoinhibited
# [8] = system: FLT3
# [9] = system: FLT4
# [10] = system: FRK
# 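Also: KINOMEscan kinase panel screen.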
SMILES,%Inh [1] [%],%Inh [2] [%],%Inh [3] [%],%Inh [4] [%],%Inh [5] [%],%Inh [6] [%],%Inh [7] [%],%Inh [8] [%],%Inh [9] [%],%Inh [10] [%]
Cc1ccc(CC(=O)N2CCc3cc(-c4cn(C)c5ncnc(N)c45)ccc32)cc1 [GSK2634758],14,14,2,0,37,32,0,40,0,0
Cc1cccc2c(-c3ccncc3)c(-c3ccc(F)cc3)nn12.Cl [GW461487],0,33,4,9,2,8,0,0,0,0
COC(=O)c1cccc(NC(=O)NC2CCN(c3ccnc(Nc4cc(OC)c(OC)c(OC)c4)n3)C2)c1 (centres unmarked) [GSK1379767],0,0,32,0,25,13,4,33,14,17
CC(=O)Nc1ccc(-c2cc3ncnc(SCC(=O)O)c3s2)cc1,27,15,0,0,21,5,33,39,0,0
O=C(Nc1cccc(C(F)(F)F)c1)c1cccc(Oc2ccc3nccn3n2)c1,24,15,5,6,0,97.4,17,18,78,87
Cn1ccc2ncnc(Oc3ccc(NC(=O)Nc4cc(C(C)(C)C)on4)c(Cl)c3)c21,–,72,23,73,32,97.6,15,99.9,99.8,96.3
Cn1ccc2ncnc(Oc3ccc(NC(=O)Nc4cnn(C(C)(C)C)c4)c(Cl)c3)c21,–,14,1,0,10,97.4,8,99.2,98.3,70
Cc1ccn2nc(-c3ccc(F)cc3)c(-c3ccncc3)c2c1.Cl [GW457859],0,85,4,0,0,15,14,0,0,0
CC(C)S(=O)(=O)N1CCN(Cc2ccc3c(c2)nc(NC(=O)c2ccsc2)n3C[C@H](O)c2ccccc2)CC1 [GW635815],12,16,0,8,74,71,90.4,98,0,3
CN1CCN(CCNc2nc3cc(Oc4ccc(NC(=O)Nc5cc(C(F)(F)F)ccc5F)cc4)ccc3[nH]2)CC1.Cl.Cl [GW768504],6,0,0,0,0,90.7,0,98.1,49,69
CN1CCN(CCCNc2nccc(-c3c(-c4ccc(F)cc4)nn4cc(C(N)=O)ccc34)n2)CC1 [GW622475],28,0,8,0,0,54,1,10,28,0
Cn1ccc2ncnc(Oc3ccc(NC(=O)Nc4cncc(C(F)(F)F)c4)c(Cl)c3)c21,–,0,0,0,0,94.5,0,95.7,99.7,72
CCNCC(Cc1ccccc1)NC(=O)c1cc(Br)c(-c2ccnc3[nH]ccc23)s1.Cl.Cl (centres unmarked) [GSK1383280],88,81,61,68,22,54,9,69,49,17
Cc1cccc(-c2nc(Nc3ccncc3)c3sccc3n2)n1 [GW869641],16,0,7,8,11,26,14,41,15,1
CCn1c(-c2nonc2N)nc2cncc(Br)c21 [SB-738004],3,69,24,2,17,21,53,0,19,0
CC(C)c1nc(-c2cccc(NS(=O)(=O)c3ccccc3)c2)c(-c2ccnc(Nc3ccc4c(c3)CN(C)CC4)n2)s1 [GSK1649598],68,6,35,0,97.4,98.2,40,90.3,99.6,98.2
C[C@@H]1CNc2c(sc3ccc4nc(-c5ccc(O)cc5)ccc4c23)C(=O)N1,14,16,12,31,0,6,6,16,0,0

SMILES,%Inh [1] [%],%Inh [2] [%],%Inh [3] [%],%Inh [4] [%],%Inh [5] [%],%Inh [6] [%],%Inh [7] [%],%Inh [8] [%],%Inh [9] [%],%Inh [10] [%]
CC(C(=O)NC1CCN(c2ccnc(Nc3ccc(F)cc3)n2)C1)c1ccc(Cl)cc1 (centres unmarked) [GSK1379713],0,11,9,0,0,33,0,8,0,0
CC(=O)c1c(-c2ccncc2)[nH]c(-c2ccncc2)c1C [GW493036],0,0,0,9,27,10,0,0,0,0
CC(=O)Nc1nc2cnc(Nc3cc(NC(=O)c4cccc(CC(C)(C)C#N)c4)ccc3C)nc2s1,0,1,4,0,24,3,0,8,73,83
COc1cccc(OC)c1C(=O)Nc1cccc(-c2nn3ccccc3c2-c2ccnc(Nc3cccc(F)c3)n2)c1 [GSK361065],11,0,0,0,23,32,0,49,27,16
Cc1ccc(Nc2ccnc(Nc3ccc4c(c3)CS(=O)(=O)C4)n2)cc1O.Cl [GW579362],84,79,73,41,97,99.6,92.7,99,100,99.1
Cl.Cl.NC[C@H](CC1CCCCC1)NC(=O)c1ccc(-c2ccnc3[nH]ccc23)s1 [GSK1581428],26,0,6,0,25,42,26,91.9,13,10
Cn1ccc2ncnc(Oc3ccc(NC(=O)Nc4cccc(C(F)(F)F)c4)c(F)c3)c21,0,14,5,3,3,98.9,38,98,99.9,85
COC(=O)c1cccc(NC(=O)NC2CCN(c3ccnc(NCc4ccc(F)cc4)n3)CC2)c1 [GSK1379860],3,27,11,0,11,42,24,0,38,16
COc1cc2ncn(-c3cc(OCC4CCCCC4)c(C(N)=O)s3)c2cc1OC [GSK204559],26,3,12,9,29,44,0,0,66,4
Nc1nccc(-c2ccc3c(N)n[nH]c3c2)n1 [GSK1034945],0,0,0,12,15,6,2,0,11,0
CN(c1cccc(CNc2nc(Nc3ccc4c(c3)CC(=O)N4)ncc2C(F)(F)F)c1)S(C)(=O)=O,26,31,11,0,25,35,39,98.7,38,0
Cn1ccc2ncnc(Oc3ccc(NC(=O)Nc4cccc(C(F)(F)F)c4)c(Cl)c3)c21,–,10,0,14,5,99.6,0,84,99.9,94.9
O=C(NCC1CC1)c1ccc(-c2cc(C(=O)NC3CC3)ccc2F)cc1 [GW810445],0,0,0,0,0,0,0,12,0,2
CS(=O)(=O)Nc1ccc(-c2ccnc3[nH]ccc23)cc1 [GSK993273],29,20,4,8,16,56,10,74,28,0
Cc1ccc(C(=O)Nc2ccc(Oc3ccc4nc(NC(=O)C5CC5)cn4c3)c(F)c2)c(=O)n1-c1ccccc1,0,23,11,1,91,67,62,98.5,100,64
O=C(Nc1ccccc1)c1cccc(Oc2ccc3nccn3n2)c1,41,19,20,0,10,79,16,0,5,0
